# Screening results: PubChem, National Center for Advancing Translational Sciences (NCATS)
# FEN1 inh-1 = qHTS Assay for the Inhibitors of Human Flap endonuclease 1 (FEN1) | P39748 | Recombinant FEN1 flap cleavage, fluorescence, 15 min | Potency, µM (highest dose often 114 µM), inactives show top-dose activity change, negative = inhibition, usual class: inhibitors | 390,000 compounds, 0.35% hits | AID 588795, 2011; also: % is scaled to controls: 0 for no effect and ±100 for the full control effect; nearly all actives have a fitted effect of over 65% in size
#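 Nuclease activity of 10 nM FEN1 was measured after 15 min of room-temperature exposure to titrated compounds, by adding 50 nM flap substrate and reading plates at 0 and 15 min.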
# RECQ1 inh-1 = qHTS Assay for Inhibitors of RecQ-Like Dna Helicase 1 (RECQ1); RECQ1 DNA unwinding, red fluorescence kinetic read; AID 2549, 2010; Potency, µM (doses to about 57.3 µM), for the others: at the top dose activity, negative = inhibition, actives largely listed as inhibitors; 240,000 compounds, 0.54% hits; ATP-dependent DNA helicase Q1 (Homo sapiens), P46063;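 also: plate controls were vehicle for no effect and no enzyme for full effect; nearly all actives have a fitted effect of over 30% in size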
#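 RECQ1T1 50 nM; forked duplex (20 bp + 30-nt ss tails) 200 nM, ATP 2 mM final; pH 8.0, 2 mM MgCl2, 2.5 ug/ml poly(dI-dC); 15 min compound preincubation; discontinuous kinetic read over 2 h at RT.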
# APE1 inh-1 = qHTS Assay for Inhibitors of the Human Apurinic/apyrimidinic Endonuclease 1 (APE1). DNA repair nuclease/redox regulator APEX1 (Homo sapiens), P27695. AID 2517, 2012. Potency, µM (doses to about 65.8 µM), for the others: at the highest dose activity change, negative = inhibition, usual class: inhibitors. recombinant APE1, TAMRA/BHQ-2 abasic DNA cleavage fluorescence. 350,000 compounds, 0.35% hits;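 also: plate controls were vehicle for no effect and reference inhibitor for full effect; nearly all actives have a fitted effect of over 55% in size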
# Target sequence (P27695 whole entry, looked up): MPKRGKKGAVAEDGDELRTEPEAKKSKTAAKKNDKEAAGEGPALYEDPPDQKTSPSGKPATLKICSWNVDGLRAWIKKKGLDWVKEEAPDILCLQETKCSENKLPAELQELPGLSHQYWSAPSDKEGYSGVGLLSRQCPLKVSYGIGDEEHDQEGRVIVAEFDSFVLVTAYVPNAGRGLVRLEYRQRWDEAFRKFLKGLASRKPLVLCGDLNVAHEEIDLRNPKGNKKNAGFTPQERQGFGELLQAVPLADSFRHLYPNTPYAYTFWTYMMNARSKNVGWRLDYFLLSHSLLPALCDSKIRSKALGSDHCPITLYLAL
#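 0.75 nM APE1 + cpd, 15 min RT; start w/ 50 nM TAMRA/BHQ-2 THF-abasic dsDNA; kinetic fluor 525/598 nm ×3 reads @60 s; Δ(read3−read1); normalized to DMSO and NSC13755 control wells.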
# BLM inh = qHTS Assay for Inhibitors of Bloom's syndrome helicase (BLM). RecQ-like DNA helicase BLM (Homo sapiens), P54132. recombinant BLM DNA unwinding, fluorescence dequenching. Potency, µM (top dose mostly 56.1 µM), for the others: top-dose activity change, negative = inhibition, usual class: inhibitors. 350,000 compounds, 0.2% hits;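 also: plate controls were vehicle for no effect and no enzyme for full effect; nearly all actives have a fitted effect of over 35% in size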
# PGK inhibitor = qHTS Assay to Find Inhibitors of Phosphoglycerate Kinase. AID 602233, 2012. 380,000 compounds, 0.043% hits. PGK/GAPDH coupled, Kinase-Glo luminescence, 60 min. Phosphoglycerate kinase, glycosomal (Trypanosoma brucei brucei), P07378. Potency, µM (top dose mostly 57.5 µM), for inactives: at the top dose activity change, negative = inhibition, usual class: inhibitors; also: % is scaled to controls: 0 for no effect and ±100 for the full control effect; nearly all actives have a fitted effect of over 60% in size
# Target sequence (P07378 whole entry, looked up): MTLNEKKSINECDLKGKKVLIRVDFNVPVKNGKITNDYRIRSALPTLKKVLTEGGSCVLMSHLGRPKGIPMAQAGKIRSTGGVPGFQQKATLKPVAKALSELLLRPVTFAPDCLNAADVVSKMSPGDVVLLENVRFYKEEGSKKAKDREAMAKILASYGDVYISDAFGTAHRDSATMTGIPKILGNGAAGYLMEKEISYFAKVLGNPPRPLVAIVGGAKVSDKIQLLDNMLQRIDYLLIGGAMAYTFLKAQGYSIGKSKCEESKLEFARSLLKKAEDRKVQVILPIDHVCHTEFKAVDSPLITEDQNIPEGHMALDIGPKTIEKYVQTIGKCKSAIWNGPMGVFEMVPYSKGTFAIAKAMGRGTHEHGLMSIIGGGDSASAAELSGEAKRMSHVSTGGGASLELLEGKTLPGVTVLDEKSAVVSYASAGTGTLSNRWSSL
#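 Recombinant glycosomal PGK reaction used 1,3-bisphosphoglycerate generated in-well by GAPDH (100nM final) in 100mM TEA pH 7.6, 5mM MgCl2, 0.01% Tween-20. After 60 minutes at room temperature, ATP was read by Kinase-Glo Plus luminescence end-point.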
# DNA dye displace = Counterscreen for APE1 Inhibitors: Fluorescent Dye Displacement Assay | Potency, µM (titrated, usually from 28.5 µM), inactives show at the top dose activity change, negative = inhibition, hits mostly inhibitors | shares compounds with APE1 inh-1 | DNA fluorescent dye displacement counterscreen, fluorescence | 480 compounds, 7% hits | AID 2564, 2010;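 also: loss of thiazole orange fluorescence as the dye is displaced from duplex DNA; 0% = ThO with dsDNA and no compound and -100% = ThO without dsDNA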
# EndoIV counter = Counterscreen for APE1 Inhibitors: qHTS Assay for Inhibitors of Endonuclease IV; Potency, µM (top dose mostly 27.1 µM), inactives show at the highest dose activity change, negative = inhibition, hits mostly inhibitors; 560 compounds, 4% hits; E. coli Endo IV, fluorogenic AP-site DNA cleavage; shares compounds with APE1 inh-1;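 also: plate controls were uninhibited enzyme wells for no effect and no enzyme buffer wells for full effect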
# APE1 inh-2 = Confirmation qHTS Assay for Inhibitors of the Human Apurinic/apyrimidinic Endonuclease 1 (APE1); 750 compounds, 44% hits; purified APE1, fluorogenic abasic-site DNA cleavage; Potency, µM (top dose mostly 57.1 µM), for inactives: at the highest dose activity change, negative = inhibition, most hits filed as inhibitors; shares compounds with APE1 inh-1; also: % is scaled to controls: 0 for no effect and ±100 for the full control effect; nearly all actives have a fitted effect of over 30% in size
# APE1 FP inh = qHTS FP-Based Assay for Inhibitors of the Human Apurinic/apyrimidinic Endonuclease 1 (APE1) | shares compounds with APE1 inh-1 | APE1 binding to TAMRA-labelled double-stranded DNA, fluorescence polarization displacement | Potency, µM (top dose mostly 28.5 µM), without a hit: top-dose activity, negative = inhibition, hits mostly inhibitors | 480 compounds, 7% hits; also: % is scaled to controls: 0 for no effect and ±100 for the full control effect
# RECQ1 inh conf = Confirmation qHTS Assay for Inhibitors of RecQ-Like Dna Helicase 1 (RECQ1); 610 compounds, 28% hits; Potency, µM (top dose mostly 229 µM), for inactives: top-dose activity change, negative = inhibition, hits mostly inhibitors; shares compounds with RECQ1 inh-1; RECQ1 helicase DNA unwinding, fluorescence; also: % is scaled to controls: 0 for no effect and ±100 for the full control effect; nearly all actives have a fitted effect of over 45% in size
# RECQ1 ADP FP = Counterscreen for RECQ1 Inhibitors: ADP Fluorescence Polarization Displacement Assay; shares compounds with RECQ1 inh-1; ADP fluorescence polarization displacement counterscreen; Potency, µM (titrated, usually from 228 µM), for inactives: at the top dose activity change, negative = inhibition, most hits filed as inhibitors; 530 compounds, 27% hits; AID 2711, 2010; also: % is scaled to controls: 0 for no effect and ±100 for the full control effect; nearly all actives have a fitted effect of over 45% in size
# RECQ1 inh-2 = Confirmation qHTS Assay for Inhibitors of RecQ-Like Dna Helicase 1 (RECQ1) - Round 2 Cherry Picks; shares compounds with RECQ1 inh-1; recombinant RECQ1 DNA unwinding, red fluorescence; Potency, µM (top dose mostly 119 µM), for the others: at the highest dose activity, negative = inhibition, actives largely listed as inhibitors; 1,100 compounds, 15% hits; AID 504841, 2011; also: % is scaled to controls: 0 for no effect and ±100 for the full control effect; nearly all actives have a fitted effect of over 50% in size
# FEN1 inh-2 = qHTS Assay for the Inhibitors of FEN1: Confirmatory Assay for Cherry-picked Compounds; FEN1 flap cleavage, TAMRA/BHQ2 fluorogenic DNA substrate; Potency, µM, hits mostly inhibitors; 880 compounds, 79% hits; shares compounds with FEN1 inh-1; also: nearly all actives have a fitted effect of over 60% in size
# * hit, by the source's call; i = inactive; ? = inconclusive; . = not tested or not shown; [ ] = another dose, or the depositor's remark. A selection: hits, their analogues and other compounds. The true share with any hit is near 0.74%. Calls follow the shape of the dose curve; as a rule, active = well fitted curve in the direction sought with a large enough effect; inconclusive = small, poorly fitted or top-dose-only effect, or another doubt; inactive = no such curve, though single readings can be large; an effect the other way counts as inactive or inconclusive. Potency is read from the fitted curve at half-maximal effect.
SMILES,FEN1 inh-1,RECQ1 inh-1,APE1 inh-1,BLM inh,PGK inhibitor,DNA dye displace,EndoIV counter,APE1 inh-2,APE1 FP inh,RECQ1 inh conf,RECQ1 ADP FP,RECQ1 inh-2,others
COC(=O)CCCC1=CC2=CC(=O)C(C)(OC(=O)c3cccs3)C(=O)C2=CN1Cc1ccco1 (stereo not given),-1%,?,?,-10%[12.4 µM],7%,2%,-2%,-11%[24.4 µM],?,.,.,9%,
Cc1ccn2cc(CNS(=O)(=O)c3cccs3)nc2c1,18%,-7%,3%,-4%,7%,.,.,.,.,.,.,.,
CCCCn1nc(C(=O)NCC2COc3ccccc3O2)c2ccccc2c1=O (stereo not given),-1%,.,3%,.,5%,.,.,.,.,.,.,.,
CC1(OC(=O)c2cccs2)C(=O)C=C2C=C3CCCN3C=C2C1=O (stereo not given),?,25µM*,8.9µM*,22µM*,?,0%,17%,?,-8%,35µM*,35µM*,?,
O=C1NC(=S)SC1=C1CCCC1,79µM*,7.9µM*,10µM*,?,-12%,5%,61%,?,-4%,?,45µM*,.,
CCOC(=O)C1CCc2sc(N)c(C#N)c21 (stereo not given),6%,25µM*,?,-6%,-2%,-4%,0%,-8%[24.4 µM],?,11%[114 µM],-1%[91.9 µM],.,
COc1ccc(C(=O)Nc2ccc3c(c2)N(C)C(=O)c2ccccc2S3)cc1OC,12%,.,.,-1%,-16%,.,.,.,.,.,.,.,
Cc1cc(C)c(S(=O)(=O)N2CCC3(CC2)OCCN3S(=O)(=O)c2cccs2)c(C)c1,-9%,.,-10%,.,i,.,.,.,.,.,.,.,
O=c1c(O)cccc2cc(O)c(O)c(O)c12,?,2.5µM*,0.71µM*,13µM*,0.79µM*,.,-2%[57.1 µM],0.45µM*,.,.,.,.,FEN1 inh-2=24*
Cc1cc(C)cc(OCCCn2c(-c3ccc(Cl)cc3)nc3ccccc3c2=O)c1,2%,.,.,-26%,0%,.,.,.,.,.,.,.,
O=C(O)c1ccc2c(=O)n3c(nc2c1)/C(=C/c1ccc(F)cc1)CC3,-5%,.,-6%,1%,i,.,.,.,.,.,.,.,
Cc1ccc(S(=O)(=O)Nc2csc(C)c2C(=O)O)cc1,0%,?,11µM*,-2%,-20%,-7%,-1%,?,?,.,.,?,
O=C(Nc1ccc2oc(-c3ccncc3)nc2c1)c1ccc(F)cc1,16%,-5%,5%,-18%,-4%,.,.,?,.,.,.,.,
CC(=O)Nc1ccc(NC(=O)CN2C(=O)CC(c3ccco3)Sc3ccccc32)cc1 (stereo not given),17%,.,.,-8%,-8%,.,.,.,.,.,.,.,
Cc1ccc(/C=C2\SC(=S)N(CCC(=O)NNC(=O)c3ccc(O)cc3)C2=O)cc1,-9%,.,13%,-4%,-7%,.,.,.,.,.,.,.,
Cc1cccc(C(=O)N=c2c(C#N)cc3c(=O)n4cccc(C)c4nc3n2Cc2ccco2)c1,-15%,?,?,-27%,-3%,.,.,-33%,.,.,.,-20%,
Nc1ccc2nc(-c3ccc(Cl)cc3)[nH]c2c1,?,-13%,-11%,-11%,-7%,.,.,.,.,.,.,.,
O=c1cc2c(=O)oc3cc(O)c(O)oc3c2c(O)c1O,7.1µM*,4.5µM*,0.35µM*,-5%,?,?,187%,0.13µM*,2%,.,.,.,FEN1 inh-2=8.5*
N=C1/C(=C\c2ccc(-c3cccc(C(=O)O)c3)o2)C(=O)N=C2SC=C(c3ccccc3)N12,32µM*,?,40µM*,-24%,?,.,.,40µM*,.,.,.,?,FEN1 inh-2=67*
COc1cccc(N2C(=O)CC(Nc3ccc(N4CCOCC4)cc3)C2=O)c1 (stereo not given),7%,-16%,4%,-8%,-7%[11.5 µM],.,.,.,.,.,.,.,
